Consider 100 compounds from ChEMBL document CHEMBL3988442, “University of Dundee, Small-Polar-MMV Screening Library” (2021).

Among all 48,000 compounds or so, about 13,000 (27%) showed an effect of 50% or more. The list shows a part of the results.

This assay has as its system Wolbachia pipientis. Kind of assay: Anti-Wolbachia Cell-Based Screen. In kind it is functional. On the set-up: scale not given: in the data most compounds retested in dose-response had high values. The conditions noted are these: 5 µM.
Regarding `Cc1cc(NCCO)nc(N2CCCC2)c1C#N`, the “Percent Effect” value amounted to -1.529%.

As to `Cc1ccc(N2CCCC(N(C)Cc3nnc(C4CC4)o3)C2)nn1` (stereo not given), the “Percent Effect” value is listed as -13.84%. As for `CCS(=O)(=O)NCC1CCN(c2cnccn2)CC1`, the “Percent Effect” value stood at 106%. The figure for `Cc1ccc(C(=O)NS(=O)(=O)c2ccc3c(c2)OCCCO3)o1` is -8.261%. With `CCCOc1cc(CNC(=O)Nc2cccnc2N2CCCC2)ccn1` the figure was 3.924%; with `Cc1nc2c(c(=O)n1C)CN(C(=O)C1CCCN(C(=O)N(C)C)C1)C2` (stereo not given), 1.11%; with `Cc1ccc(C(=O)N(C)Cc2ccc(Br)s2)c(=O)[nH]1`, 139.4%. The figure for `c1cc(CN2CCC(n3cc(CN4CCCC4)nn3)CC2)cs1` is 0.307%; for `O=C(NC1CCCN(CCCc2ccccc2)C1)C1=CCCCC1` (stereo not given) it is 81.9%. On to `O=C1NCC[C@]12CN(Cc1ccsc1)C[C@H]2c1ccccc1`, for which the “Percent Effect” value worked out at 6.958%.

With `Cl.Nc1ncc(-c2csc(NC(=O)C[C@H]3COCCN3)n2)cn1`, the “Percent Effect” value was found to be 103.3%.

Regarding `Cc1ccc(CN2CCN(c3ncccc3Cl)CC2CCO)cc1` (stereo not given), the “Percent Effect” value is given as -15.14%. With `Cc1nc(CNC(=O)CCN2CCN(c3ccccc3)CC2)oc1C` the figure was 0.8962%; with `CCN(CC)C(=O)Cc1csc(C(C)C)n1`, -7.822%. The figure for `CCC(O)CNC(=O)c1cc(COc2ccc(OC)cc2Cl)[nH]n1` (stereo not given) is 4.505%; for `CCCSCC(=O)N1CCC2(CC1)CC(c1ccccc1)CN(C)C2` (stereo not given) it is -4.07%. With `c1cc(CNc2ncc(-c3cnccn3)c(C3CC3)n2)ccn1` the figure was 244.3%; with `CN(Cc1cscn1)Cc1cc2c(cc1Br)OCO2`, 7.123%; with `Cc1cc(C(=O)N2CCC(N3CCNC3=O)CC2)nn1C(C)(C)C`, -1.395%. For the compound `Cc1cccc(C(=O)N2CCSCC2)c1NC(=O)c1ccsc1`, the “Percent Effect” value is recorded as 1.507%. The figure for `O=C(Cc1ccsc1)N1CCCC(c2n[nH]c3ncccc23)C1` (stereo not given) is 100.9%; for `CC(C)NC(=O)[C@@H]1CCO[C@@H]2CCN(c3ncccn3)C[C@H]21` it is -20.97%; for `O=C(O)C(F)(F)F.O=C(O)C(F)(F)F.O=C(O)c1c(-c2cncnc2)ncc2c1CCN(Cc1ccco1)C2` it is 112.5%.

On to `CSCC(C)(O)CNC(=O)c1ccc(F)cc1Br` (stereo not given), for which the “Percent Effect” value is listed as -10.01%. With `CCCc1noc(CS(=O)(=O)c2cccc(OC)c2)n1` the figure was 19.11%. `Cc1nn(C)c2cn(C(C)C(=O)NCc3cccnc3)nc12` (stereo not given): the “Percent Effect” value came to 6.41%. The figure for `NC(=O)Cn1ccnc1C1CCCN(Cc2cccc(Cl)c2F)C1` (stereo not given) is -13.72%. With `Cc1oncc1C(=O)NCc1cc(=O)n2c(n1)CN(C)CCC2.O=C(O)C(F)(F)F` the figure was -6.613%.

As for `Cc1nn(-c2ccccc2)nc1C(=O)NCC(c1ccsc1)N(C)C` (stereo not given), the “Percent Effect” value is -0.008163%. The figure for `CCOC1CCCN(C(=O)c2[nH]nc(C)c2Br)C1` (stereo not given) is 6.367%; for `COc1ccccc1Oc1ncccc1CNC(=O)[C@H](C)O` it is -22.76%. With `CC[C@H](C)[C@H](NC(=O)Cc1csc(-c2cccc(Cl)c2)n1)C(=O)O` the figure was -0.2804%; with `O=C(CC(F)(F)F)N1CCc2[nH]nc(-c3ccc4c(c3)OCO4)c2C1`, -1.74%; with `[O-][S+](CCN1CCc2[nH]nc(C(F)(F)F)c2C1)c1ccccc1` (stereo not given), -3.726%. The figure for `CC(C)(C)CN[C@@H]1CO[C@H](CNC(=O)Nc2ccccc2)[C@H]1O` is -16.93%; for `CNC(=O)c1ccc(C(=O)N2CCCC2c2cnn(C)c2)cn1` (stereo not given) it is 5.729%. Turning to `CN(C)C1CCN(C(=O)CCc2cc(Br)cs2)CC1`, the “Percent Effect” value is on record as 1.097%. The figure for `CCc1nc(CC)n(CC(=O)N(CC)CC)n1` is -1.582%; for `CCCC(=O)N1CCC(O)(Cn2c(CC)nc3ccccc3c2=O)CC1.Cl` it is -3.591%; for `CN(C)c1nccc(N2CCO[C@H]3CN(Cc4nccn4C)C[C@H]32)n1.O=C(O)C(F)(F)F` it is 90.41%. With `Cc1csc([C@@H]2C[C@@H]3CCN(C(=O)c4ccnnc4)C[C@H]3O2)n1` the figure was -12.9%.

For the compound `Cc1nc(C)n(CC2CCCN(Cc3ccc(F)cc3C#N)C2)n1` (stereo not given), the “Percent Effect” value was determined as 96.96%. With `CN(C)c1ccc(C(=O)N2CCCN(Cc3cscn3)CC2)nn1` the figure was 113.8%; with `Cc1ccc(N(C)[C@@H]2CC[C@@H]3CN(C(=O)CC4CCOCC4)C[C@@H]32)nn1`, 152.8%; with `CCCOCCNc1nc2c(s1)c(C)nn2C`, -0.9549%.

For the compound `COc1ccccc1-c1nc(C(=O)N(C)C)n2ccncc12`, the “Percent Effect” value was determined as 107.3%.

`CCn1nnc2c1C(COC)CN(C(=O)Cc1cccs1)C2` (stereo not given): the “Percent Effect” value is given as -3.417%.

Turning to `CCc1c(C)nc(SCc2ccccn2)[nH]c1=O`, the “Percent Effect” value is 110.7%. The figure for `COCc1nc(C(=O)N2CCCC2c2ccccc2C)cs1` (stereo not given) is 8.95%; for `CC(=O)N1CC[C@@H]2O[C@@H](COCc3csc(C)n3)CC[C@@H]21` it is -30.94%; for `CC(C)(C)C(=O)N1CCN(CCOc2cccc(C#N)c2)CC1` it is 23.12%. With `COc1ncc(CN2C[C@@H]3CC[C@@](O)(c4ccc(C)cn4)[C@@H]3C2)cn1.O=C(O)CC(O)(CC(=O)O)C(=O)O` the figure was 114.7%; with `O=C(c1ccccc1C(F)(F)F)N1C[C@@H](CN2CCOCC2)[C@@H](CO)C1`, -0.09435%. The figure for `CCc1nc(CN2CCOC(Cn3nc(C)cc3C)C2)no1` (stereo not given) is 85.61%; for `CC(C)c1noc(CCC(=O)NC(C)c2nnc3n2CCC3)n1` (stereo not given) it is -10.52%.

With `CCn1ccnc1CN1CCC(N(C)Cc2ncc(C)o2)C1` (stereo not given), the “Percent Effect” value was -2.074%. Regarding `CCn1nc(C)c2ccn(CC(=O)NCC3CCCO3)c(=O)c21` (stereo not given), the “Percent Effect” value is listed as 132.9%. With `CN(C)CC1CN(C(=O)Cc2ccccc2)Cc2nccn2C1.O=C(O)C(F)(F)F` (stereo not given) the figure was 102.6%; with `Cc1cc(Br)c(O)c(C(=O)N2CCC(CN3CCCCCC3)CC2)c1`, 20%. With `Cc1cc(NC(=O)CNc2ccc(Br)cc2F)on1` the figure was -13.69%; with `CCc1ccccc1CNC(=O)CNC(=O)C(C)(C)C`, -5.244%; with `Cl.NC(=O)COc1ccc(CNCc2ccc(F)c(F)c2)cc1`, -10.35%. `Cc1ccc(C)c2c(O)cc(CNCCNC(=O)C(C)C)nc12`: the “Percent Effect” value is recorded as -21.09%. For the compound `CC1(C)CN(C(=O)Nc2ccc(Cn3cccn3)cc2)CCO1`, the “Percent Effect” value was -0.352%. With `CCc1nc(CN2CCCN(c3nc4ccccc4o3)CC2)no1` the figure was 1.249%; with `O=C(NCC1CCCO1)C1CCN(Cc2nc(C3CC3)no2)CC1` (stereo not given), 8.427%. With `COc1cc(N2CCC3(CCN(C(=O)c4cccnc4)CC3)C2)ncn1.O=C(O)C(F)(F)F`, the “Percent Effect” value is -2.068%. The figure for `COc1ccccc1C(C)(C)NCc1ccc(C)o1` is 6.664%; for `Nc1cc2c(nn1)CCN(C(=O)Cc1ccc3c(c1)CCCC3)C2` it is -1.547%.

Regarding `c1cc(CNc2ccc(-c3nc(C4CC4)no3)cn2)no1`, the “Percent Effect” value is -4.81%.

Turning to `CCc1cnc(N2C[C@@H]3[C@@H](C(=O)NC(C)C)CCS(=O)(=O)[C@@H]3C2)nc1`, the “Percent Effect” value is on record as -2.445%.

As to `O=C(O)C(F)(F)F.O=C1COC2(CCN(c3cccc(F)c3)CC2)CN1Cc1ccccn1`, the “Percent Effect” value is -8.645%. With `CCS(=O)(=O)N1Cc2ncn(C)c2C(COCC2CCOCC2)C1.O=C(O)C(F)(F)F` (stereo not given) the figure was -11.73%; with `CC(=O)Nc1nc(C(=O)NC(C)c2ccc(F)c(F)c2)cs1` (stereo not given), 54.27%. The figure for `COc1cccc(CNCC2CN(C)CCO2)c1` (stereo not given) is 98.93%; for `Cc1nc2c(c(N3CC=CC3)n1)CCN(Cc1ccoc1)CC2` it is 2.971%. The figure for `CCOC(=O)C1CCN(C(=O)c2cnn(-c3ccccc3F)c2N)CC1` is 125.9%; for `C=Cc1cccc(CN2C[C@@H](CN(C)CC)[C@@H](CO)C2)c1` it is -5.546%; for `Cc1cccc(N2CCC3(CCCN3Cc3cn(C)nc3C)CC2)n1` it is -1.763%. As to `COc1ccc(S(=O)(=O)NC(=O)COC2CCCCC2)cc1`, the “Percent Effect” value came to 100.4%. With `O=C(NCc1cnn2cccnc12)c1cccc(CC2CCNCC2)c1` the figure was 4.069%. The figure for `CCc1ccc2c(C3CN(CC4CCC4)C3)ncn2c1.O=C(O)C(F)(F)F` is 1.201%. The figure for `CCC(=O)N1CCCCC1c1nc(O)c2c(n1)CN(S(C)(=O)=O)CC2` (stereo not given) is 103.7%; for `COCCN(C)C(=O)c1nc2c(s1)CCCN2C(=O)C1CC1` it is 11.31%; for `CCc1[nH]c2ccc(CNc3cncc(C(=O)N(C)C)n3)cc2c1C` it is 5.05%.

With `CS(=O)(=O)Cc1nc(CN2CCCc3sccc3C2)cs1`, the “Percent Effect” value is listed as 11.89%. For `CCNC(=O)N1CCC2(CC1)CCn1c(C3CC3)cnc12`, the “Percent Effect” value amounted to 0.3432%. As for `CCCn1nnc(NCc2ccccc2OCc2ccc(Cl)cc2)n1`, the “Percent Effect” value came to 104.8%. As for `CCc1nnc2n1CCN(C(=O)CN(C)C1CC1)C2`, the “Percent Effect” value came to 84.19%. On to `COc1cc(C(=O)NCC2CCCN(Cc3ccco3)C2)ccn1` (stereo not given), for which the “Percent Effect” value was found to be 2.476%. In the case of `Cc1cc(N2CCC(N(C)Cc3cccnc3)C2=O)n(C)n1` (stereo not given), the “Percent Effect” value is listed as 5.804%. Turning to `O=C(c1cc(C2CC2)on1)N1CCC(Oc2ncccc2Cl)CC1`, the “Percent Effect” value is 9.581%.

With `CC(c1ccccn1)N(C)C(=O)NCCn1c(=O)oc2ccccc21` (stereo not given), the “Percent Effect” value is given as -13.01%. With `CN(C)C(=O)COC[C@]12COC[C@H]1CN(Cc1ccccc1)C2.O=C(O)C(F)(F)F` the figure was 108.4%. The figure for `Cc1ccccc1NC1CCN(C(=O)CCc2ccco2)CC1` is 99.83%; for `Cc1nccn1CCCC(=O)N1CCC(N(C)c2cccnn2)CC1` it is 114.4%. The figure for `COc1ccc(C2=CCN(C(=O)CN(C)CC(N)=O)CC2)cc1` is -8.253%. As for `CN(C)CC1CN(C(=O)CCc2ccccc2)Cc2nccn2C1.O=C(O)C(F)(F)F` (stereo not given), the “Percent Effect” value came to 96.55%. The figure for `CNc1ncc(-c2csc(NC(=O)C[C@H]3COCCN3)n2)cn1.Cl` is 71.35%; for `COc1cc(N2CC[C@@H](OC)[C@@H]2Cc2cnn(C)c2)ncn1` it is 110.7%.
